# In paper PMC5892938, “SARNAclust: Semi-automatic detection of RNA protein binding motifs from immunoprecipitation data”:
# Over roughly 11,000 sequences, “log2 fold change” has its median near 0.00022; the highest 2% begin near 0.34. The list shows a part of the results.
# Biological target: GST-SBP-SLBP (stem-loop binding protein) (Homo sapiens, UniProt Q14493 1-270)
# Assay: targeted RNA Bind-n-Seq; RBNS binding buffer: 25 mM Tris pH 7.5, 150 mM KCl, 3 mM MgCl2, 0.1% Tween, 0.5 mg/mL BSA, 1 mM DTT; 27 nM protein, 750 pM RNA pool; temperature not stated; high values mean tight binding
# Settings: protein: recombinant; tags: N-terminal GST and SBP (pGEX6P1-SBP); structured_RNA
# How it was run: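 The protein, carrying a GST-SBP tag, was produced in Rosetta(DE3) pLysS E. coli, purified on glutathione, and mixed at 27 nM with 750 pM of a designed RNA oligo pool made by T7 transcription in RBNS binding buffer. RNA that bound was reverse transcribed using a barcoded primer of 10 nucleotides, amplified by PCR and sequenced on a MiSeq with 200-cycle paired-end reads. FLASH joined the reads, HISAT2 aligned them, and they were collapsed by barcode before the binding signal was taken as the DEseq binary-logarithm fold change of read counts for each sequence.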
row,Sequence,binding signal [log2 fold change]
1,GGUCACGUCUCAAUCAACUCCCAAAGGUUUUUUUUAGAGCCACCCAUCAACAGCUCGCAGUCAAG,0.324 ± 0.158
2,GGUCACGUCUCAAUCAACUCCCAAAGGCUUUUCUUAGAGCCACCCAUCAACAGCUCGCAGUCAAG,0.496 ± 0.164
3,GGUCACGUCUCAAUCAACUCCCAAAGGUUUUUUUUAGAACCACCCAUCAACAGCUCGCAGUCAAG,0.338 ± 0.169
4,GGUCACGUCUCAAUCAACUCCCAAAGGUUUUUUUAAGAGCCACCCAUCAACAGCUCGCAGUCAAG,0.54 ± 0.157
5,GGUCACGUCUCAAUCAACUCCCAAAGGUUUUUCUCAGAACCACCCAUCAACAGCUCGCAGUCAAG,0.402 ± 0.178
6,GGUCACGUCUCAAUCAACUCUAUCCCAGGAGUUUCCUCCUGCAUACUCAACAGCUCGCAGUCAAG,0.312 ± 0.201
7,GGUCACGUCUCAAUCAACUCUUUCCCAGGAGUUUUCUCCUGUUAUGUCAACAGCUCGCAGUCAAG,0.376 ± 0.182
8,GGUCACGUCUCAAUCAACUCUAUCCCAGGAGUUUACUCCUGUUUUCUCAACAGCUCGCAGUCAAG,0.399 ± 0.223
9,GGUCACGUCUCAAUCAACUCAUUCCCAGGAGUUUACUCCUGCUAACUCAACAGCUCGCAGUCAAG,0.364 ± 0.234
10,GGUCACGUCUCAAUCAACUCAAUCCCAGGAGUUUCCUCCUGCUAACUCAACAGCUCGCAGUCAAG,0.303 ± 0.231
11,GGUCACGUCUCAAUCAACUCUAGUCCAGGAGUUUUCUCCUGUUAAUUCAACAGCUCGCAGUCAAG,0.331 ± 0.217
12,GGUCACGUCUCAAUCAACUCAAUCCCAGGAGUUUUCUCCUGUAAAGUCAACAGCUCGCAGUCAAG,0.317 ± 0.231
13,GGUCACGUCUCAAUCAACUCAUCGUCAGGAGUUUACUCCUGCUAACUCAACAGCUCGCAGUCAAG,0.304 ± 0.246
14,GGUCACGUCUCAAUCAACUCAUCCUCAGGAGUUUCCUCCUGUUAAGUCAACAGCUCGCAGUCAAG,0.328 ± 0.204
15,GGUCACGUCUCAAUCAACUCAUCCCCAGGAGUUUACUCCUGUUUAGUCAACAGCUCGCAGUCAAG,0.458 ± 0.228
16,GGUCACGUCUCAAUCAACUCAUCCUCAGGAGUUUACUCCUGCUUACUCAACAGCUCGCAGUCAAG,0.315 ± 0.216
17,GGUCACGUCUCAAUCAACUCAGUCUCAGGAGUUUACUCCUGCUUAUUCAACAGCUCGCAGUCAAG,0.314 ± 0.242
18,GGUCACGUCUCAAUCAACUCAUCUUCAGGAGUUUACUCCUGCUUAGUCAACAGCUCGCAGUCAAG,0.342 ± 0.198
19,GGUCACGUCUCAAUCAACUCUUCGCCCAGGGAAACCCCUGGUAAUCUCAACAGCUCGCAGUCAAG,0.384 ± 0.343
20,GGUCACGUCUCAAUCAACUCAAUCUCCAGGGAAACCCCUGGUAAACUCAACAGCUCGCAGUCAAG,0.353 ± 0.274
21,GGUCACGUCUCAAUCAACUCUUCCUCCAGGGAAAACCCUGGUAAACUCAACAGCUCGCAGUCAAG,0.339 ± 0.267
22,GGUCACGUCUCAAUCAACUCUUCGUCCAGGGAAACCCCUGGUUUUCUCAACAGCUCGCAGUCAAG,0.36 ± 0.292
23,GGUCACGUCUCAAUCAACUCUUCGUCCAGGGAAAACCCUGGUUUUCUCAACAGCUCGCAGUCAAG,0.335 ± 0.277
24,GGUCACGUCUCAAUCAACUCUUCCUCCAGGGAAACCCCUGGUUAACUCAACAGCUCGCAGUCAAG,0.443 ± 0.293
